ERp5 inh = inhibitors of ERp5-driven insulin aggregation, primary screen, biochemical, turbidity, absorbance 650 nm, single point; Protein disulfide-isomerase A6 (Homo sapiens), Q15084; 90 min; inhibition, % at 9.99 µM; 0.05% of 350,000 active; AID 651711, 2012;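 active = mean replicate inhibition above about 25%, with every replicate also reaching it, limit read from the data, passing the limit was not always enough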
PvdQ inh = P. aeruginosa PvdQ acylase inhibitors, primary screen, biochemical, fluorescence, plate reader and imaging, single point | PvdQ acylase [Pseudomonas aeruginosa LESB58] | purified PvdQ acylase | inhibition, % at 10 µM | 0.063% of 340,000 active; in the data active = inhibition above about 30%, passing the limit was not always enough;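 also: 0% = vehicle neutral wells and 100% = reference inhibitor wells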
PDI inh = inhibitors of human PDI, primary screen, biochemical, turbidity, single point, plate reader | Protein disulfide-isomerase (Homo sapiens), P07237 | PDI insulin aggregation turbidity, A650, 90 min | inhibition, % at 10 µM | AID 588391, 2011 | 0.052% of 350,000 active;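 active = mean inhibition across replicates of 30% or more, whatever share of single replicates reach that level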
Target sequence (P07237 whole entry, looked up): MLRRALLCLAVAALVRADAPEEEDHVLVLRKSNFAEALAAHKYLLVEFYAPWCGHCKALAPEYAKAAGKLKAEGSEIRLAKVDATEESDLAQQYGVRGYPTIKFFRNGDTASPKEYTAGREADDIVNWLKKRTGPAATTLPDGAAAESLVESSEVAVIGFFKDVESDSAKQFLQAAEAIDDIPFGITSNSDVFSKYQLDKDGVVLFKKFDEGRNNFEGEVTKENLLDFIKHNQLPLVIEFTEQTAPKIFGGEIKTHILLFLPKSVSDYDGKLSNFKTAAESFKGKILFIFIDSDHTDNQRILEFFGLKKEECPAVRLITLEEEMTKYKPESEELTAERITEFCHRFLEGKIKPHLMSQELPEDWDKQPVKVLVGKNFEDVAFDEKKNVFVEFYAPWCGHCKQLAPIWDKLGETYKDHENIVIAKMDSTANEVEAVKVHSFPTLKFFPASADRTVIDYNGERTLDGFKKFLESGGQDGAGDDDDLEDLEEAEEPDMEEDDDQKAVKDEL
AI-2 QS modul = Vibrio harveyi AI-2 quorum sensing modulators, primary screen, JMH597 strain, luminescence/OD600 ratio. Vibrio harveyi JMH597 AI-2 luminescence/OD600 ratio, 9 h; active compounds read low; strain lacks LuxN and CqsS sensors; 0 = neutral-control median. AID 2094, 2009. activity change, % at 7.5 µM. 0.4% of 300,000 active; in the data active = activity change below about -75%, passing the limit was not always enough;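 also: luminescence divided by OD600 gain over 9 h not by final OD600 alone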
Vif imaging = HIV Vif self-association inhibitors, primary screen, imaging, HEK293T, single point. HEK293T cells, Vif self-association by quenched fluorescence, 24 h. AID 602346, 2012. inhibition, % at 7.49 µM. 0.35% of 340,000 active; in the data active = inhibition above about 50%, passing the limit was not always enough
* = called active by the depositor; . = not tested or not shown. Hits are enriched below; roughly 0.64% of the tested compounds scored in any of these assays.

SMILES	ERp5 inh	PvdQ inh	PDI inh	AI-2 QS modul	Vif imaging
O=C(NN=c1c(=O)c2ccccc2c1=O)c1ccccc1	33*	-7	1	47	-2
C[C@@H]1O[C@@H](OC[C@@H]2O[C@H](Oc3c(-c4ccc(O)cc4)oc4cc(O)cc(O)c4c3=O)[C@@H](O)[C@H](O)[C@H]2O)[C@H](O)[C@H](O)[C@H]1O	3	-1	65*	.	-2
COc1ccc2nc3ccccc3nc2c1NC(=O)c1ccc(Br)cc1	0	-12	-4	9	7
O=C(N/N=C/c1ccc(N2CCOCC2)cc1)C1CC1	2	0	38*	24	3
CCOC(=O)N/N=C(/C)c1ccc([N+](=O)[O-])o1	-4	-5	-1	-88*	16
CC(=O)Nc1ccc(NC(=O)C(C)OC(=O)/C(C#N)=C/c2ccc(N(C)C)cc2)cc1 (stereo not given)	14	-6	-1	26	124*
Cc1noc(C)c1NC(=O)Nc1ccc2c(c1)C(=O)N([C@@H](C)CO)C[C@H](C)[C@@H](CN(C)C(=O)Nc1c(C)noc1C)O2	-14	.	.	.	.
CC(C)C(=O)NCCc1nc(-c2ccccc2Cl)no1	6	-10	-14	30	83*
Cc1ccc2nc(-c3ccc(NS(=O)(=O)c4ccc(F)cc4)cc3)sc2c1	.	30*	-4	33	-1
O=C(Cn1cncn1)N/N=C/c1cc([N+](=O)[O-])ccc1O	4	-3	-3	25	11
C[C@@H]1CN([C@@H](C)CO)C(=O)c2cc(NC(=O)CCCCCC(=O)Nc3ccccc3N)ccc2O[C@H]1CN(C)S(=O)(=O)c1ccc(F)cc1	3	.	.	.	.
Cc1ccn(CC(=O)N/N=C/c2cc([N+](=O)[O-])ccc2O)n1	.	4	1	-169*	9
O=C(NCC1CC1)c1cc([N+](=O)[O-])cc([N+](=O)[O-])c1	2	68*	-2	32	-9
O=C(CCC(=O)c1ccc(F)cc1)Nc1cc(Cl)cc(Cl)c1	.	-4	-5	-79*	-6
CN1CCN(C(=O)C[C@H]2CC[C@@H]3[C@H](COC[C@H](O)CN3S(=O)(=O)c3cccc(F)c3)O2)CC1	0	.	.	.	.
O=C(COc1ccccc1)NCC(=O)Nc1ccc(S(=O)(=O)NCc2ccco2)cc1	.	-14	-9	26	3
C[C@H](CO)N1C[C@H](C)[C@@H](CN(C)Cc2ccccc2)Oc2ncc(C3=CCCC3)cc2C1=O	5	.	.	.	.
CN1CCN(C(=O)C[C@@H]2C[C@H]3c4cc(NC(=O)C5CCOCC5)ccc4O[C@H]3[C@@H](CO)O2)CC1	8	.	.	.	.
C=CCNc1sc(C(=O)c2ccccc2)c(N)c1C#N	.	-19	-5	7	0
CCC(=O)N1C[C@H](C)[C@@H](OC)CN(C)C(=O)c2cc(NC(=O)COC)ccc2OC[C@@H]1C	-6	.	.	.	.
CC=Cc1ccc2n(c1=O)C[C@H]1[C@H](CO)[C@@H](C(=O)NCCN3CCCC3)N(C(=O)NC(C)C)[C@@H]21 (mixture of isomers)	3	.	.	.	.
CC(=O)c1cc(CC=C(C)C)c(O)cc1O	.	-4	1	19	0
O=C1/C(=C/c2ccc([N+](=O)[O-])cc2)Oc2cc(O)ccc21	-1	69*	16	-83*	-11
CN(C)S(=O)(=O)c1cccc(C(=O)OCC(=O)c2ccc3c(c2)NC(=O)CO3)c1	1	-6	3	-53	-4
Cc1cc(NC(=O)CSc2nnc(C3COc4ccccc4O3)n2N)no1 (stereo not given)	4	-9	1	-77*	8
SMILES	ERp5 inh	PvdQ inh	PDI inh	AI-2 QS modul	Vif imaging
C[C@@H]1CCCCO[C@@H](CN(C)Cc2ccncc2)[C@H](C)CN([C@@H](C)CO)C(=O)c2cc(NC(=O)C3CCCCC3)ccc2O1	-4	.	.	.	.
CC(=O)Nc1ccc(C(=O)OCc2ccc(Cl)c(Cl)c2)cc1	.	-21	7	-85*	9
Cc1ccc(S(=O)(=O)Nc2ccccc2)cc1[N+](=O)[O-]	-1	-6	1	.	-5
O=[N+]([O-])c1cccnc1Sc1ccc(Cl)cc1	-1	47*	-4	4	-1
CN1CCN(C(=S)c2ccc(OCC(=O)Nc3cccc(C(F)(F)F)c3)cc2)CC1	5	-4	-3	6	54*
N#Cc1nc(-c2ccccc2Cl)oc1NCc1ccco1	.	-8	-11	-80*	-6
O=C(COC(=O)/C=C/c1ccccc1)NCCC1=CCCCC1	0	-8	22	11	4
COc1ccc(OC)c(NC(=O)c2nc(-c3ccccc3)oc2C)c1	-2	-11	5	3	114*

Assay outcomes as filed in PubChem BioAssay.
